“And” between values parts separate entries of the source, which are not always exact repeats. Equal entries are not always repeated. The panel holds about 79,000 compounds, 15% with a hit somewhere; the sample as a whole holds those more often. More than one record can exist for a structure, and the calls need not agree. The source made the active and inactive calls. Cut-off read from the data, not from the text of the source: active = growth inhibition above about 70%; inactive = the rest.
Experiments:
[1] = NCI Yeast Anticancer Drug Screen. Data for the rad50 strain (AID 155);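 note: 0% = growth of vehicle-only cultures of the same strain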; conditions: S. cerevisiae rad50 strain growth inhibition, stronger effect = higher value
In short: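 Readout: growth inhibition relative to vehicle-treated cultures. Compound exposure was carried out in a genetically defined yeast strain deficient in DNA damage repair.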

[2] = NCI Yeast Anticancer Drug Screen. Data for the mec2-1 strain (AID 157); conditions: S. cerevisiae mec2-1 strain, stronger effect = higher value
In short: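 Mutant yeast (mec2-1) grown with compound; growth inhibition relative to vehicle control reported.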

[3] = NCI Yeast Anticancer Drug Screen. Data for the sgs1 mgt1 strain (AID 161);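 note: 0% = growth of cultures given vehicle only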; conditions: S. cerevisiae sgs1 mgt1 strain, stronger effect = higher value
In short: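 Percent growth inhibition was derived by comparing compound-exposed mutant yeast with vehicle-exposed cultures. The strain carries alterations in DNA damage repair.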

[4] = NCI Yeast Anticancer Drug Screen. Data for the cln2 rad14 strain (AID 165);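 note: 0% = growth equal to vehicle treated cultures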; conditions: S. cerevisiae cln2 rad14 strain, stronger effect = higher value
In short: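 Readout is yeast growth inhibition versus vehicle-treated controls, using a strain with cln2 and rad14 alterations exposed to compound.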

[5] = NCI Yeast Anticancer Drug Screen. Data for the bub3 strain (AID 167); conditions: S. cerevisiae bub3 mutant strain, stronger effect = higher value
In short: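 Readout: yeast growth inhibition, expressed relative to vehicle-only wells. The test organism is a mutant strain from a panel with lesions in DNA repair or checkpoint genes.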

[6] = NCI Yeast Anticancer Drug Screen. Data for the mlh1 rad18 strain (AID 175); conditions: S. cerevisiae mlh1 rad18 strain growth inhibition, stronger effect = higher value
In short: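 Genetically defined yeast (DNA repair-deficient) exposed to compounds; growth inhibition determined relative to vehicle.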

[7] = at 5.0 µM (retest, dose inferred, filed as 0.5)
[8] = at 50.0 µM (retest, dose inferred, filed as 5.0)

Measured: growth inhibition

c1ccc(Cc2cc3ccccc3c3ccccc23)cc1
inactive: [1]; [7] 4% | [1]; [8] 14% | [1]; at 50.0 µM 20.1% | [2]; [7] 5% | [2]; [8] 23% | [2]; at 50.0 µM 14.9% | [3]; [7] 2% | [3]; [8] -3% | [3]; at 50.0 µM -6.6% | [4]; [7] 16% | [4]; [8] 6% | [4]; at 50.0 µM -0.55% | [5]; [7] 2% | [5]; [8] 3% | [6]; [7] 4% | [6]; [8] -2%
active: [5]; at 50.0 µM 91.3% | [6]; at 50.0 µM 82.5%

CC(C)CCCC(C)C1CCC2C3CC=C4CC([n+]5cccc6ccccc65)CCC4(C)C3CCC12C (configuration not stated)
active: [1]; [7] 78% | [1]; [8] 90% | [1]; at 50.0 µM 93.3% | [2]; [8] 92% | [2]; at 50.0 µM 95.4% | [3]; at 50.0 µM 94.8% | [4]; [8] 91% | [5]; [7] 74% | [5]; [8] 89% | [5]; at 50.0 µM 92.2% | [6]; [7] 74% | [6]; [8] 89% | [6]; at 50.0 µM 95.2%
inactive: [2]; [7] 11% | [3]; [7] 60% | [3]; [8] 50% | [4]; [7] 39% | [4]; at 50.0 µM 68%

O=C(NCCCCCCNC(=O)n1cc(F)c(=O)[nH]c1=O)NCCCOCCOCCOCCOCCOCCOCCOCCOCCOCCOCCOCCOCCOCCOCCOCCOCCOCCOCCOCCOCCOCCCNC(=O)C(O)C(O)C(OC1OC(CO)C(O)C(O)C1O)C(O)CO (configuration not stated)
active: [1]; [8] 95% | [1]; at 50.0 µM 74.3% | [2]; [8] 78% | [2]; at 50.0 µM 89% | [3]; [8] 81% | [3]; at 50.0 µM 81.5% | [6]; [8] 97%
inactive: [1]; [7] 11% | [2]; [7] 7% | [3]; [7] 30% | [4]; [7] 16% | [4]; [8] -5% | [4]; at 50.0 µM 27.1% | [5]; [7] 1% | [5]; [8] 4% | [5]; at 50.0 µM 48.4% | [6]; [7] 19% | [6]; at 50.0 µM -10.2%

O=C(Nc1cccc2c(OC(=O)C(Cl)Cl)c(N=Nc3ccc(S(=O)(=O)Nc4nccs4)cc3)cc(N=Nc3ccc(S(=O)(=O)Nc4nccs4)cc3)c12)C(Cl)Cl (tested in a mixture with another compound)
93% (active) and 29% (inactive): [4]; [7]
41% (inactive) and 88% (active): [5]; [8]
85% (active) and 35% (inactive): [6]; [7]
39% (inactive) and 90% (active): [2]; [8]
81.3% (active) and 39.8% (inactive): [6]; at 50.0 µM
6% (inactive) and 87% (active): [1]; [8]
inactive: [2]; at 50.0 µM 62% and 38.1% | [3]; at 50.0 µM 67.2% and 18.3% | [4]; at 50.0 µM 56.5% and 31.9% | [5]; at 50.0 µM 50.2% and 47.1%
93% (active) and 21% (inactive): [1]; [7]
29% (inactive) and 88% (active): [3]; [8]
94% (active) and 19% (inactive): [3]; [7]
95% (active) and 10% (inactive): [2]; [7]
90% (active) and 22% (inactive): [5]; [7]
34% (inactive) and 88% (active): [4]; [8]
71.8% (active) and 25.1% (inactive): [1]; at 50.0 µM
-14% (inactive) and 83% (active): [6]; [8]

CCOC(=O)C(C(=O)c1ccccc1)C(=O)c1ccccc1
-24.3% (inactive) and 90.8% (active): [1]; at 50.0 µM
-21.1% (inactive) and 90.6% (active): [4]; at 50.0 µM
-22% (inactive) and 90.8% (active): [6]; at 50.0 µM
-4.65% (inactive) and 92% (active): [3]; at 50.0 µM
inactive: [1]; [7] 29% | [2]; [7] 29% | [3]; [7] 37% | [4]; [7] 34% | [4]; [8] 56% | [5]; [7] 35% | [6]; [7] 35%
-14.4% (inactive) and 91.2% (active): [2]; at 50.0 µM
active: [1]; [8] 85% | [2]; [8] 93% | [3]; [8] 82% | [5]; [8] 92% | [6]; [8] 97%
-0.95% (inactive) and 90.5% (active): [5]; at 50.0 µM

Nc1nccnc1C(=O)O
inactive: [1]; [7] -166% | [1]; [8] -152% | [1]; at 50.0 µM -12.1% and 7.75% | [2]; [7] -49% | [2]; [8] -52% | [2]; at 50.0 µM 20.9% and 0.9% | [3]; [7] -63% | [3]; [8] -61% | [3]; at 50.0 µM -2.45% and 6.3% | [4]; [7] -59% | [4]; [8] -54% | [4]; at 50.0 µM 67.5% and 5.6% | [5]; [7] -74% | [5]; [8] -75% | [5]; at 50.0 µM 18.8% and -1.75% | [6]; [7] -145% | [6]; [8] -108% | [6]; at 50.0 µM 11.6% and 8.25%

Nc1ccc2c(ccc3ccc4ccccc4c32)c1
active: [1]; [8] 93% | [1]; at 50.0 µM 96.7% | [2]; [8] 98% | [2]; at 50.0 µM 96.8% | [3]; [8] 98% | [3]; at 50.0 µM 97.8% | [4]; [8] 96% | [4]; at 50.0 µM 95.5% | [5]; [8] 97% | [5]; at 50.0 µM 96.7% | [6]; [8] 97% | [6]; at 50.0 µM 95.6%
inactive: [1]; [7] -6% | [2]; [7] -8% | [3]; [7] -8% | [4]; [7] -7% | [5]; [7] -6% | [6]; [7] 17%

BrC(c1cccc2ccccc12)c1cccc2ccccc12
active: [1]; [8] 97% | [1]; at 50.0 µM 95.5% | [2]; [8] 97% | [2]; at 50.0 µM 94.7% | [3]; [8] 96% | [3]; at 50.0 µM 94.8% | [4]; [8] 94% | [4]; at 50.0 µM 92.8% | [5]; [8] 96% | [5]; at 50.0 µM 94.2% | [6]; [8] 95% | [6]; at 50.0 µM 95%
inactive: [1]; [7] 23% | [2]; [7] 20% | [3]; [7] 1% | [4]; [7] 0% | [5]; [7] -6% | [6]; [7] 18%

CC(NC(=O)C(N)Cc1ccccc1)C(=O)NC1C(CO)OC(n2cnc3c(N)ncnc32)C1O (configuration not stated)
inactive: [1]; [7] 0% | [1]; [8] -1% | [1]; at 50.0 µM 32.2% | [2]; [7] 2% | [2]; [8] 17% | [3]; [7] -5% | [3]; [8] -20% | [3]; at 50.0 µM 3.5% | [4]; [7] 0% | [4]; [8] -6% | [5]; [7] -3% | [5]; [8] -4% | [6]; [7] 12% | [6]; [8] 32% | [6]; at 50.0 µM 69.5%
active: [2]; at 50.0 µM 76.9% | [4]; at 50.0 µM 97.7% | [5]; at 50.0 µM 96.5%

O=[N+]([O-])Cc1cnc2nncn2n1
active: [1]; [8] 96% | [1]; at 50.0 µM 86.3% | [2]; [8] 97% | [2]; at 50.0 µM 98.4% | [3]; [8] 96% | [3]; at 50.0 µM 99.2% | [5]; [8] 99% | [6]; [8] 97% | [6]; at 50.0 µM 87.5%
inactive: [1]; [7] -6% | [2]; [7] -9% | [3]; [7] 2% | [4]; [7] 2% | [4]; [8] 53% | [4]; at 50.0 µM 24.2% | [5]; [7] -27% | [5]; at 50.0 µM 38.5% | [6]; [7] -12%

[N-]=[N+]=NC(=O)Nc1cccc(C(F)(F)F)c1
inactive: [1]; [7] 8% | [2]; [7] -1% | [3]; [7] 2% | [4]; [7] -3% | [5]; [7] 14% | [6]; [7] 8%
active: [1]; [8] 99% | [1]; at 50.0 µM 99% | [2]; [8] 99% | [2]; at 50.0 µM 99% | [3]; [8] 99% | [3]; at 50.0 µM 98.5% | [4]; [8] 99% | [4]; at 50.0 µM 97.8% | [5]; [8] 98% | [5]; at 50.0 µM 98.5% | [6]; [8] 98% | [6]; at 50.0 µM 98.8%

O=C1c2ccccc2C(=O)c2c(O)c(O)cc(O)c21
inactive: [4]; [7] 59%
88.5% (active) and 11.4% (inactive): [1]; at 50.0 µM
72.4% (active) and 9.2% (inactive): [4]; at 50.0 µM
86.1% (active) and -9.1% (inactive): [5]; at 50.0 µM
86.2% (active) and -3.5% (inactive): [2]; at 50.0 µM
active: [1]; [7] 97% | [1]; [8] 97% | [2]; [7] 99% | [2]; [8] 98% | [3]; [7] 98% | [3]; [8] 97% | [4]; [8] 95% | [5]; [7] 98% | [5]; [8] 97% | [6]; [7] 99% | [6]; [8] 97%
85.5% (active) and 25% (inactive): [6]; at 50.0 µM
86% (active) and 14.2% (inactive): [3]; at 50.0 µM

Clc1c(C(Cl)(Cl)Cl)nsc1N1CCCCC1
active: [6]; [8] 84%
inactive: [1]; [7] 17% | [1]; [8] 58% | [1]; at 50.0 µM 50.6% | [2]; [7] 16% | [2]; [8] 51% | [2]; at 50.0 µM 23.1% | [3]; [7] -3% | [3]; [8] 39% | [3]; at 50.0 µM 33.1% | [4]; [7] 17% | [4]; [8] 10% | [4]; at 50.0 µM 28% | [5]; [7] 1% | [5]; [8] 18% | [5]; at 50.0 µM 51.4% | [6]; [7] 18% | [6]; at 50.0 µM 46.7%

c1ccc(CSC(SCc2ccccc2)(c2ccccc2)c2ccccc2)cc1
active: [1]; [8] 88% | [2]; [8] 93% | [3]; [8] 90% | [4]; [8] 87% | [5]; [8] 83% | [6]; [8] 92%
15.4% (inactive) and 74.8% (active): [5]; at 50.0 µM
13.7% (inactive) and 81.3% (active): [6]; at 50.0 µM
14.8% (inactive) and 76.8% (active): [3]; at 50.0 µM
inactive: [1]; [7] 30% | [2]; [7] 13% | [2]; at 50.0 µM 5.7% and 63.5% | [3]; [7] 2% | [4]; [7] 11% | [4]; at 50.0 µM 18.2% and 65.3% | [5]; [7] -16% | [6]; [7] 22%
14.4% (inactive) and 72% (active): [1]; at 50.0 µM

From PubChem BioAssay (NCI)
